Rows were chosen to be rich in hits. Some 2.5% of all compounds tested hit in one or more screens of this group.
EWS-Fli block: blocks EWS/Fli oncoprotein-driven transcription | A673 NR0B1-luciferase reporter, viability-normalised | 350,000 tested, 0.67% active | inhibition, % at 12.6 µM;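 active = mean inhibition of at least 50% after viability correction, with every replicate also passing that limit; inconclusive = mean reaches 50% but only one of two replicates passes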;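 also: firefly luciferase signal divided by Alamar Blue viability fluorescence both relative to DMSO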
LGR2 inh: blocks bursicon-induced cAMP signaling via Drosophila LGR2. AID 720647. 380,000 tested, 0.35% active. inhibition, % at 9.99 µM. HEK293 LGR2, CRE-luciferase, bursicon-stimulated, 4 h;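 active = drop in luminescence signal, shown as inhibition above about 50% in the replicate tests, limit read from the data, passing the limit was not always enough; inconclusive = probably only some replicates passing the limit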;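 also: agonist challenge used bursicon conditioned medium at about half maximal strength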
TROY signal inh: blocks TROY-dependent signaling in reporter cells | 360,000 tested, 0.98% active | Q293 LMP1-TROYcd NF-kB luciferase reporter, 4 h | inhibition, % at 10 µM;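 active = compounds whose plate-normalised and pattern-corrected inhibition of the luciferase reporter signal at the single screening dose is 50% or more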
EBV LMP1 NFkB: inhibitors of Epstein-Barr LMP1-induced NF-kappaB reporter; LMP1-induced NF-kappaB luciferase reporter cells, luminescence; inhibition, % at 12.5 µM; 350,000 tested, 0.69% active; in the data active = inhibition above about 41%; inconclusive = no clear call, values can overlap the other calls;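 also: 0% = neutral control wells and 100% = reference inhibitor control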
TWEAK-Fn14 inh: TWEAK-Fn14 signaling inhibition; TWEAK-stimulated Fn14 reporter cells, luciferase luminescence, 8 h; inhibition, % at 10 µM; 360,000 tested, 2% active; AID 1159606; in the data active = inhibition above about 50%
Numbers without * were called inactive; ? = inconclusive; nt = no result shown.

SMILES	EWS-Fli block	LGR2 inh	TROY signal inh	EBV LMP1 NFkB	TWEAK-Fn14 inh
COc1ccc(N2CC(C(=O)N/N=C/c3ccc([N+](=O)[O-])cc3)CC2=O)cc1 (stereo not given)	17.0	-8.7	4.4	-0.5	-6.8
Cc1nc2cc(NCc3cc([N+](=O)[O-])ccc3O)ccc2n1Cc1ccccc1	18.2	18.3	79.6*	0.4	53.4*
Cc1nnc(NC(=O)C2CCN(S(=O)(=O)c3cc([N+](=O)[O-])ccc3Cl)CC2)o1	1.7	5.8	11.0	-6.5	-10.5
O=C(CCCN1C(=O)/C(=C/c2cccs2)SC1=S)NNC(=O)c1ccccc1O	nt	16.7	11.6	12.3	-4.9
COc1ccc2c3c([nH]c2c1)[C@H](CO)N(S(C)(=O)=O)CC31CCN(Cc2ccccc2)CC1	0.9	-4.7	nt	nt	nt
Cc1onc(-c2ccccc2)c1C(=O)N1CCN(C(=O)C(=O)c2cccc(C(F)(F)F)c2)CC1	-8.4	-14.9	nt	nt	nt
CCc1ccc2[nH]c(=O)c(C(c3nnnn3CCOC)N3CCN(c4ccccc4F)CC3)cc2c1 (stereo not given)	nt	nt	53.1*	-8.0	49.7
Cc1cc(C(=O)COC(=O)c2ccncc2)c(C)n1Cc1ccco1	-7.0	-27.0	-9.3	1.2	59.5*
COc1cc(/C=C2/SC(=O)NC2=O)ccc1Oc1ccc([N+](=O)[O-])cc1[N+](=O)[O-]	7.1	4.2	53.7*	2.8	55.6*
O=C(Nc1ccc2c(c1)OCO2)C1Cc2c(-c3ccc4c(c3)OCO4)ccnc2O1 (stereo not given)	53.1*	21.2	37.8	nt	23.1
Cc1cccc(N2CCN(S(=O)(=O)c3ccc4c(c3)CCN4C(=O)CCC(=O)O)CC2)c1C	nt	nt	13.5	7.1	-3.2
CN1CCN(C(=O)C[C@H]2CC[C@@H]3[C@H](COC[C@H](O)CN3C(=O)Nc3ccc4c(c3)OCO4)O2)CC1	-46.2	-21.1	nt	nt	nt
CC(=O)Oc1cccc(N2C(=O)C3C(C2=O)C2C=CC3C23CC3)c1 (stereo not given)	nt	nt	7.9	0.1	-0.3
OC1CCN(Cc2ccc3ccccc3c2)CC1	-4.1	2.0	-10.5	12.2	96.6*
CC(C)(C)NCC(=Cc1ccccc1)C(=O)c1ccccc1	56.6*	72.5*	21.2	87.1*	99.3*
C[C@@H]1CN([C@@H](C)CO)C(=O)c2cc(NS(=O)(=O)c3ccc(Cl)cc3)ccc2O[C@@H]1CN(C)C	1.4	1.2	nt	nt	nt
C[C@@H]1CN([C@H](C)CO)S(=O)(=O)c2ccc(C#Cc3ccc(F)cc3)cc2O[C@@H]1CN(C)C(=O)CN(C)C	5.0	23.6	nt	nt	nt
C[C@H](O)C#Cc1ccc2c(c1)O[C@@H](CN(C)C(=O)c1ccncc1)[C@H](C)CN([C@H](C)CO)S2(=O)=O	-4.2	-4.0	nt	nt	nt
O=C(CCN1C(=O)/C(=C/c2ccccc2)SC1=S)Nc1ccccn1	2.6	-0.3	20.1	1.0	-2.1
C(=N\Nc1nc2ccccc2[nH]1)/c1ccc2ncccc2c1	40.2	-31.9	16.8	33.5	27.8
Cc1ccc(S(=O)(=O)Nc2ccc3c(c2)C(=O)N([C@H](C)CO)C[C@@H](C)[C@@H](CN(C)C(=O)C2CCCCC2)OCCCC[C@@H](C)O3)cc1	7.2	9.6	nt	nt	nt
CCC(C)(C)c1ccc(OCCCC[n+]2cccc(C)c2C)c(C(C)(C)CC)c1	?	nt	39.4	6.6	51.9*
COc1ccc(C(=O)NCC(=O)OCC(=O)NCCC2=CCCCC2)cc1	2.7	2.9	-8.6	-9.6	-2.4
Cc1cc(C(=O)CN2C(=O)C(=O)N(Cc3ccco3)C2=O)c(C)n1CCc1ccccc1	53.9*	2.2	13.8	-0.5	18.9
Cn1c(=O)oc2cc(S(=O)(=O)N3CCCc4ccccc43)ccc21	58.5*	4.4	4.0	-0.6	3.4
SMILES	EWS-Fli block	LGR2 inh	TROY signal inh	EBV LMP1 NFkB	TWEAK-Fn14 inh
Cc1nn(-c2ccccc2)c2nc(N)c(C#N)c(-c3ccc(O)c(O)c3)c12	14.5	-0.6	34.5	1.4	23.1
COC(=O)[C@H]1[C@H](CO)[C@H]2Cn3c(ccc(-c4ccncc4)c3=O)[C@H]2N1Cc1cccc(F)c1	16.7	5.6	nt	nt	nt
CCN1C(c2ccccc2)C(C)C(=O)C(C)C1c1ccccc1 (stereo not given)	nt	nt	nt	7.7	83.3*
COC(=O)c1ccc2c(=O)n(CCCCCC(=O)O)c(=S)[nH]c2c1	nt	-4.0	18.5	8.8	53.5*
Cc1ccc(C(=O)Nc2ccccc2C(=O)NCc2ccco2)cc1S(=O)(=O)N1CCCCC1	nt	nt	-27.3	-24.5	51.7*
N/C(=N\OC(=O)c1ccccc1Cl)c1ccccn1	54.3*	95.0*	70.1*	65.2*	102.0*
C[C@H](CO)N1C[C@H](C)[C@H](CN(C)Cc2ccccc2)Oc2cc(C3=CCCC3)ccc2S1(=O)=O	7.3	9.9	nt	nt	nt
COc1cc(CNc2ncnc3c2[nH]c2ccc(C)cc23)cc(OC)c1	3.5	23.3	50.5*	28.2	23.9
CCNC(=O)c1cc2c(c(-c3cccc(-c4cc5ccccc5o4)c3)n1)[C@H](CCO)N(C(=O)NC(C)C)C2	-5.7	30.0	32.8	nt	53.3*
COc1ccc(N2CC(C(=O)N/N=C/c3ccc(C)cc3)CC2=O)cc1 (stereo not given)	60.4*	2.8	14.7	11.1	4.7
Cc1nc2ccccn2c1-c1ccnn1S(=O)(=O)c1ccc(F)cc1	-4.5	14.4	16.5	-9.0	51.8*
CC(C)(C)/C(O)=C/c1nc2ccccc2[nH]c1=O	nt	-4.0	81.5*	-2.9	75.0*
CN(C)C(=O)C[C@H]1C=C[C@@H](NC(=O)C2CC2)[C@@H](CO)O1	1.1	12.4	nt	nt	nt
Cc1ccc2c(c1)-n1c(nc3ccccc3c1=O)C(Cc1ccc(O)cc1)NC2=O (stereo not given)	1.7	10.7	nt	nt	nt
COc1ccc(-c2nc3ccccn3c2Cl)cc1	18.3	16.8	2.8	-15.0	52.0*
O=C(CCCCCCC(=O)Nc1ccccc1)NO	71.2*	-16.9	-7.0	-398.8	-146.6
O=C(CN1c2ccccc2Sc2ccccc21)NNC(=O)Nc1cccc(Cl)c1	19.2	nt	52.6*	2.4	39.8
CCC(C)c1ccccc1NC(=O)COC(=O)c1ccc2[nH]c3c(c2c1)CCCC3 (stereo not given)	nt	13.2	56.0*	14.6	97.6*
C[C@H](CO)N1C[C@H](C)[C@@H](CN(C)S(=O)(=O)c2ccc(Cl)cc2)Oc2ccc(NC(=O)Nc3ccccc3)cc2C1=O	4.8	5.1	nt	nt	nt
C[C@H](CO)N1C[C@H](C)[C@H](CN(C)C(=O)Nc2cccc3ccccc23)Oc2c(NC(=O)C3CCCCC3)cccc2C1=O	2.7	13.8	nt	nt	nt
C[C@H]1CN([C@@H](C)CO)S(=O)(=O)c2ccc(-c3ccc(C#N)cc3)cc2O[C@H]1CN(C)C	-0.6	-11.0	nt	nt	nt
COc1cccc(/C=c2\s/c(=C\C(=O)C(C)(C)C)[nH]c2=O)c1	7.1	0.4	15.4	-5.6	55.7*
CO[C@@H]1CN(C)C(=O)c2cc(NC(=O)c3ccc(Oc4ccccc4)cc3)ccc2OC[C@H](C)NC[C@H]1C	69.2*	-0.8	nt	nt	nt
O=C(Sc1cccc2cccnc12)c1ccc(F)cc1	49.0	23.5	nt	nt	nt
Cc1ccc(-c2nc3ccccc3s2)cc1S(=O)(=O)N1CCCC1	-39.3	-40.1	-2.5	-9.7	2.6

Assay outcomes: PubChem BioAssay, several laboratories
